# Laboratory results published in article PMC8384837, “Expanding the binding specificity for RNA recognition by a PUF domain”.
# Legend:
# Test in all cases: yeast three-hybrid, YBZ-1, SC-Leu-His + 0.5 mM 3-AT, 4 days
# Conditions in all cases: tags: N-Gal4 AD-HA kept; label: inside an RPR1-promoter hybrid RNA with tandem MS2 sites; ssRNA
# PUM1 PUF domain R5-KRE = PUM1 PUF domain R5-KRE (Homo sapiens, UniProt Q14671 828-1176, C1007K;Q1011E)
# In short: (§1)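 Each repeat of the Pumilio-1 PUF domain was randomized at its three base-contacting residues, and these libraries were co-expressed from a centromeric plasmid with matching RNA elements in strain YBZ-1. After four days on SC-Leu (input) or SC-Leu-His + 0.5 mM 3-AT (selection), the repeat regions were PCR-amplified and Illumina-sequenced. The interaction score compares variant frequency between input and selection as a log change, computed in log2 with a pseudocount of 1 for absent variants.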
# PUM1 PUF domain R5-KSW = PUM1 PUF domain R5-KSW (Homo sapiens, UniProt Q14671 828-1176, C1007K;R1008S;Q1011W)
# Chain of PUM1 PUF domain R5-KSW (Q14671 828-1176 C1007K/R1008S/Q1011W): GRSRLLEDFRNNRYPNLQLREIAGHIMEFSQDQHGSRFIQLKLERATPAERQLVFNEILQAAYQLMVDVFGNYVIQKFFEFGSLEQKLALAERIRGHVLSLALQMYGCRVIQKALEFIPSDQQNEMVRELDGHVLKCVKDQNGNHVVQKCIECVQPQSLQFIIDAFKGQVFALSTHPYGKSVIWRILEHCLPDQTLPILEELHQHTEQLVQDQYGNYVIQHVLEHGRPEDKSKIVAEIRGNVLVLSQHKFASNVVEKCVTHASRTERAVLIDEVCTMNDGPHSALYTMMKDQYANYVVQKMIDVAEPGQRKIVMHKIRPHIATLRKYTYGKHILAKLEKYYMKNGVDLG
# In short: as §1
# PUM1 PUF domain R3-GYF = PUM1 PUF domain R3-GYF (Homo sapiens, UniProt Q14671 828-1176, C935G;R936Y;Q939F)
# In short: as §1
# PUM1 PUF domain R3-YRF = PUM1 PUF domain R3-YRF (Homo sapiens, UniProt Q14671 828-1176, C935Y;Q939F)
# In short: as §1
# PUM1 PUF domain R4-DFV = PUM1 PUF domain R4-DFV (Homo sapiens, UniProt Q14671 828-1176, N971D;H972F;Q975V)
# In short: as §1
# PUM1 PUF domain R6-GFM = target: T1, PUM1 PUF domain R6-GFM (Homo sapiens, UniProt Q14671 828-1176, N1043G;Y1044F;Q1047M)
# T1 sequence: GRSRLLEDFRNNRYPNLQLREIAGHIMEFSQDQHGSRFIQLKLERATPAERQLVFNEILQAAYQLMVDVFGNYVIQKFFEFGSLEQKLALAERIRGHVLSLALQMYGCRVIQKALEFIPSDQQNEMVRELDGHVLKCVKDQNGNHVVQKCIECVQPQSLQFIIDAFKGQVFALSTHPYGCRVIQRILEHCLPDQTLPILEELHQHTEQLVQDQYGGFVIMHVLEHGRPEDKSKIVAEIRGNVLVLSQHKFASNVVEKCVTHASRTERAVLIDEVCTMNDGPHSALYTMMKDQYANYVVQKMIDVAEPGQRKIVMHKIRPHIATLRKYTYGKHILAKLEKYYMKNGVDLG
# In short: as §1
# PUM1 PUF domain R3-RQE = PUM1 PUF domain R3-RQE (Homo sapiens, UniProt Q14671 828-1176, C935R;R936Q;Q939E)
# In short: as §1
# PUM1 PUF domain R3-RQP = PUM1 PUF domain R3-RQP (Homo sapiens, UniProt Q14671 828-1176, C935R;R936Q;Q939P)
# In short: as §1
# PUM1 PUF domain R3-LHY = PUM1 PUF domain R3-LHY (Homo sapiens, UniProt Q14671 828-1176, C935L;R936H;Q939Y)
# In short: as §1
# PUM1 PUF domain R3-RRE = PUM1 PUF domain R3-RRE (Homo sapiens, UniProt Q14671 828-1176, C935R;Q939E)
# In short: as §1
# PUM1 PUF domain R8-YYK = PUM1 PUF domain R8-YYK (Homo sapiens, UniProt Q14671 828-1176, N1122Y;Q1126K)
# In short: as §1
# PUM1 PUF domain R4-NRR = PUM1 PUF domain R4-NRR (Homo sapiens, UniProt Q14671 828-1176, H972R;Q975R)
# In short: as §1
# PUM1 PUF domain R4-KSQ = PUM1 PUF domain R4-KSQ (Homo sapiens, UniProt Q14671 828-1176, N971K;H972S)
# In short: as §1
# PUM1 PUF domain R7-ERQ = PUM1 PUF domain R7-ERQ (Homo sapiens, UniProt Q14671 828-1176, S1079E;N1080R;E1083Q)
# Chain of PUM1 PUF domain R7-ERQ (Q14671 828-1176 S1079E/N1080R/E1083Q): as the sequence (Q14671 828-1176 C1007K/R1008S/Q1011W) above, with K180C, S181R, W184Q, S252E, N253R, E256Q counted along it
# In short: as §1
# PUM1 PUF domain R7-RQR = PUM1 PUF domain R7-RQR (Homo sapiens, UniProt Q14671 828-1176, S1079R;N1080Q;E1083R)
# Chain of PUM1 PUF domain R7-RQR (Q14671 828-1176 S1079R/N1080Q/E1083R): as the sequence (Q14671 828-1176 C1007K/R1008S/Q1011W) above, with K180C, S181R, W184Q, S252R, N253Q, E256R counted along it
# In short: as §1
# PUM1 PUF domain R1-SFK = PUM1 PUF domain R1-SFK (Homo sapiens, UniProt Q14671 828-1176, R864F;Q867K)
# In short: as §1
# PUM1 PUF domain R5-NSI = PUM1 PUF domain R5-NSI (Homo sapiens, UniProt Q14671 828-1176, C1007N;R1008S;Q1011I)
# Chain of PUM1 PUF domain R5-NSI (Q14671 828-1176 C1007N/R1008S/Q1011I): as the sequence (Q14671 828-1176 C1007K/R1008S/Q1011W) above, with K180N, W184I counted along it
# In short: as §1
# PUM1 PUF domain R7-TMG = PUM1 PUF domain R7-TMG (Homo sapiens, UniProt Q14671 828-1176, S1079T;N1080M;E1083G)
# Chain of PUM1 PUF domain R7-TMG (Q14671 828-1176 S1079T/N1080M/E1083G): as the sequence (Q14671 828-1176 C1007K/R1008S/Q1011W) above, with K180C, S181R, W184Q, S252T, N253M, E256G counted along it
# In short: as §1
# PUM1 PUF domain R1-QLT = PUM1 PUF domain R1-QLT (Homo sapiens, UniProt Q14671 828-1176, S863Q;R864L;Q867T)
# In short: as §1
# Chain of PUM1 PUF domain R5-KRE (Q14671 828-1176 C1007K/Q1011E): as the sequence (Q14671 828-1176 C1007K/R1008S/Q1011W) above, with S181R, W184E counted along it
sequence,measurement,setting,value
GGCUAGAACUAGUGGAUCCCCCGGCGCCCGGCGGCUCGAGCCCGGGUAAGUGUCAAUAGUCUGCAUGCCGCCGGGCGCCAUGCCUGCAGGUCGACUCUAGAAAACAUG,binding signal,PUM1 PUF domain R5-KRE,2.98 log2 enrichment (interaction score)
same,binding signal,PUM1 PUF domain R5-KSW,2.82 log2 enrichment (interaction score)
GGCUAGAACUAGUGGAUCCCCCGGCGCCCGGCGGCUCGAGCCCGGGUAAGUGUAAAUAGUCUGCAUGCCGCCGGGCGCCAUGCCUGCAGGUCGACUCUAGAAAACAUG,binding signal,PUM1 PUF domain R3-GYF,5.74 log2 enrichment (interaction score)
same,binding signal,PUM1 PUF domain R3-YRF,1.16 log2 enrichment (interaction score)
same,binding signal,PUM1 PUF domain R4-DFV,6 log2 enrichment (interaction score)
same,binding signal,PUM1 PUF domain R6-GFM,3.52 log2 enrichment (interaction score)
GGCUAGAACUAGUGGAUCCCCCGGCGCCCGGCGGCUCGAGCCCGGGUAAGUGUAAUUAGUCUGCAUGCCGCCGGGCGCCAUGCCUGCAGGUCGACUCUAGAAAACAUG,binding signal,PUM1 PUF domain R3-RQE,2.81 log2 enrichment (interaction score)
same,binding signal,PUM1 PUF domain R3-RQP,3.85 log2 enrichment (interaction score)
same,binding signal,PUM1 PUF domain R3-LHY,4.13 log2 enrichment (interaction score)
same,binding signal,PUM1 PUF domain R3-RRE,3.8 log2 enrichment (interaction score)
GGCUAGAACUAGUGGAUCCCCCGGCGCCCGGCGGCUCGAGCCCGGGUAAGCGUAAAUAGUCUGCAUGCCGCCGGGCGCCAUGCCUGCAGGUCGACUCUAGAAAACAUG,binding signal,PUM1 PUF domain R8-YYK,4.78 log2 enrichment (interaction score)
GGCUAGAACUAGUGGAUCCCCCGGCGCCCGGCGGCUCGAGCCCGGGUAAGUGUACAUAGUCUGCAUGCCGCCGGGCGCCAUGCCUGCAGGUCGACUCUAGAAAACAUG,binding signal,PUM1 PUF domain R4-NRR,3.57 log2 enrichment (interaction score)
same,binding signal,PUM1 PUF domain R4-DFV,3.48 log2 enrichment (interaction score)
GGCUAGAACUAGUGGAUCCCCCGGCGCCCGGCGGCUCGAGCCCGGGUAAGUGUAUAUAGUCUGCAUGCCGCCGGGCGCCAUGCCUGCAGGUCGACUCUAGAAAACAUG,binding signal,PUM1 PUF domain R4-NRR,1.51 log2 enrichment (interaction score)
same,binding signal,PUM1 PUF domain R4-KSQ,3.81 log2 enrichment (interaction score)
GGCUAGAACUAGUGGAUCCCCCGGCGCCCGGCGGCUCGAGCCCGGGUAAGUCUAAAUAGUCUGCAUGCCGCCGGGCGCCAUGCCUGCAGGUCGACUCUAGAAAACAUG,binding signal,PUM1 PUF domain R7-ERQ,2.6 log2 enrichment (interaction score)
same,binding signal,PUM1 PUF domain R7-RQR,3.17 log2 enrichment (interaction score)
GGCUAGAACUAGUGGAUCCCCCGGCGCCCGGCGGCUCGAGCCCGGGUAAGUGUAAGUAGUCUGCAUGCCGCCGGGCGCCAUGCCUGCAGGUCGACUCUAGAAAACAUG,binding signal,PUM1 PUF domain R3-YRF,5.65 log2 enrichment (interaction score)
GGCUAGAACUAGUGGAUCCCCCGGCGCCCGGCGGCUCGAGCCCGGGUAAGUGUAAAUCGUCUGCAUGCCGCCGGGCGCCAUGCCUGCAGGUCGACUCUAGAAAACAUG,binding signal,PUM1 PUF domain R1-SFK,6.11 log2 enrichment (interaction score)
GGCUAGAACUAGUGGAUCCCCCGGCGCCCGGCGGCUCGAGCCCGGGUAAGUGUUAAUAGUCUGCAUGCCGCCGGGCGCCAUGCCUGCAGGUCGACUCUAGAAAACAUG,binding signal,PUM1 PUF domain R5-NSI,3.96 log2 enrichment (interaction score)
GGCUAGAACUAGUGGAUCCCCCGGCGCCCGGCGGCUCGAGCCCGGGUAAGUUUAAAUAGUCUGCAUGCCGCCGGGCGCCAUGCCUGCAGGUCGACUCUAGAAAACAUG,binding signal,PUM1 PUF domain R7-RQR,4.97 log2 enrichment (interaction score)
same,binding signal,PUM1 PUF domain R7-TMG,2.65 log2 enrichment (interaction score)
GGCUAGAACUAGUGGAUCCCCCGGCGCCCGGCGGCUCGAGCCCGGGUAAGUGUAAAUUGUCUGCAUGCCGCCGGGCGCCAUGCCUGCAGGUCGACUCUAGAAAACAUG,binding signal,PUM1 PUF domain R1-QLT,2.41 log2 enrichment (interaction score)
